Experimental data published in PubChem BioAssay (NCATS).
Values joined by “and” are separate entries in the source; they are usually repeats but may differ in a detail not shown here. Equal entries are not always repeated. Records with an inconclusive call do not appear. Values without a mark were called inactive. Active and inactive are the calls of the source. The call rests on the fitted dose curve; in most records, active means well fitted activation curve with a large enough effect; inconclusive means small, poorly fitted or top-dose-only effect; inactive means no such curve, though single readings can be large or run the other way.

Target: Cellular tumor antigen p53 (Homo sapiens) (UniProt P04637)
Experiment: Primary qHTS for small molecule compounds that upregulate eGFP-tagged delta133p53alpha (in N-terminal) cells. (AID 2060322); further: nearly all actives have a fitted effect of over 75% in size;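 on activation: cells pre-induced with doxycycline then dosed without doxycycline; series mostly up to about 56 µM; 0% = DMSO vehicle and 100% = reference activator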
Settings: NCI-H358 eGFP-delta133p53alpha fluorescence, 24 h; activation: stronger effect = higher value
Description: Assay Development and Screening Technology
National Center for Advancing Translational Sciences (NCATS),
National Institute of Health (NIH), Rockville, Maryland
Cellular senescence (CS) is one of the hallmarks of aging and age-related diseases. Senescent cells are characterized by an irreversible growth arrest, an increase in senescence-associated beta-galactosidase (SA-beta-gal) activity and p16INK4a expression, an activation of the DNA damage response pathways, and the emergence of a senescence-associated secretory phenotype (SASP).
Delta133p53alpha, a human/primate-specific p53 protein isoform, delays or inhibits the induction of CS and SASP in various types of human cells, including progeria-derived fibroblasts, primary normal astrocytes, and CD8+ T lymphocytes. Induction of delta133p53alpha with small molecule compounds may provide therapeutic opportunities for inhibition of senescence/SASP-associated pathologies in progeria syndromes, astrocyte-mediated neuroprotection in neurodegenerative diseases, and possibly prevention and treatment of a wider range of senescence- and aging-associated diseases.
Here we report the development and validation of a cell-based quantitative high throughput screening (qHTS) assay in 1,536-well format. This qHTS assay uses the NCI-H358 cell line with doxycycline-inducible expression of enhanced green fluorescent protein (eGFP)-tagged delta133p53alpha, which allows efficient and highly quantitative measurement of the protein levels.
PROTOCOL TABLE (as described by Inglese J, Shamu CE and Guy RK. 2007)
SEQUENCE No. (e.g., 1, 2, 3, etc.); […] (e.g., Cells, Incubation, Reagent, etc.); VALUE; DESCRIPTION.
1; Cells; 4uL; 800 doxycycline treated cells / well in doxycycline-free media, 1536-well black, clear-bottom low base Aurora microplates.
2; Compounds; 23 nL; Kalypsis pin tool (Wako) equipped with 1536-well pin heads, 5-azacytidine positive control.
3; Incubation; 24 hr; 37C, 5% CO2; 95% relative humidity.
4; Aspiration; 1x; BioTek EL406 washer dispenser (Agilent).
5; Fixing; 3.5% paraformaldehyde, BioTek EL406 washer dispenser (Agilent).
6; Washing; 1x PBS; BioTek EL406 washer dispenser (Agilent).
7; Nuclei staining; 1:1000 dilution of Hoechst 33342 (Thermofisher), BioTek EL406 washer dispenser (Agilent).
8; Incubation; 20 min; in the dark at room temperature.
9; Washing; 2x, 1x PBS (ThermoFisher), BioTek EL406 washer dispenser (Agilent).
10; Reagent; 10 uL; 1x PBS per well, sealed with clear adhesive tape.
NOTES (numbers refer to sequence numbers above).
1. NCI-H358 cells expressing eGFP-tagged delta133p53alpha were grown in T75 culture flasks and treated with doxycycline for 24h, at 10 ng/ml for eGFP-D133p53a cells (N-terminal cell) and 100 ng/ml for D133p53a-eGFP cells (C-terminal cells). Cells were trypsinized, counted using a Counted 3 Automated Cell Counter (Thermo Fisher), and diluted to a concentration of 200,000 cells/ml. A Multidrop Combi Reagent Dispenser (ThermoFisher) was used to dispense 800 cells/well in […] of doxycycline-free media, into 1536-well black/clear bottom low base plates (AuroraMicroplates).
2. After plating cells, 23 nl of compound library, DMSO vehicle control or positive control (5-azacytidine) were transferred by Pin Tool (Wako). The plate map layout was the same for each plate: (column 1) non-doxycycline treated cells + DMSO vehicle control; (column 2) doxycycline treated cells + DMSO vehicle control baseline; (column 3) doxycycline treated cells + positive control 57.5 uM final concentration 5-azacytidine; (column 4) doxycycline treated cells + serial dilution of 5-azacytidine, 16-point 1:2 titration spanning 1.8 nM to […] final concentration; (columns 5-48) doxycycline treated cells + titration of library compounds.
3. Cells were incubated at 37 °C, 5 % CO2, 95% RH with breathable metal lid for 24h.
4-10. […] After two washes, 10 ul of 1X PBS (Thermo Fisher) was dispensed to each well. Clear adhesive plate seals (VWR) were applied and plates stored at 4 °C.
11. […]
Potency means the concentration at half of the fitted maximal effect.

Sequence of Cellular tumor antigen p53 (Homo sapiens) (P04637 whole entry, looked up): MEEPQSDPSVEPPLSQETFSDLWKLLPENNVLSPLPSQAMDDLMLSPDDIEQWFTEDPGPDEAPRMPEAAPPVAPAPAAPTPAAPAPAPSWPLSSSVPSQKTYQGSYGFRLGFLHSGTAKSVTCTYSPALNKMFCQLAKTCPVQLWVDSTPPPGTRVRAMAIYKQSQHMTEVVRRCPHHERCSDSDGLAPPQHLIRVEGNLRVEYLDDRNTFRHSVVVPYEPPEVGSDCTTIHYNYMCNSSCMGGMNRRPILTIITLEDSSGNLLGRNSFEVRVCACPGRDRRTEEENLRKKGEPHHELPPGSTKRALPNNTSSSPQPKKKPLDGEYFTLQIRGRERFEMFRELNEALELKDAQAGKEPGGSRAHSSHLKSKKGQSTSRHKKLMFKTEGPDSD

Structure (SMILES) | activation | Potency
CC(C)(OCc1nn(Cc2ccccc2)c2ccccc12)C(=O)O | -10.7% and 1.91% | 
CCC[C@H](N[C@H]1CCc2cc(F)cc(F)c2C1)C(=O)Nc1cn(C(C)(C)CNCC(C)(C)C)cn1 | -12.9% | 
CC1OC(O[C@@H]2[C@H](O)[C@@H](OC3OC(CO)C(O)C(O)C3O)[C@H](OC(=O)[C@]34CCC(C)(C)C[C@H]3C3=CCC5[C@@]6(C)CC[C@H](O[C@@H]7O[C@H](C(=O)O)[C@@H](O)[C@H](O[C@@H]8OC[C@@H](O)[C@H](O)[C@H]8O)[C@H]7O[C@@H]7O[C@H](CO)[C@H](O)[C@H](O)[C@H]7O)[C@@](C)(C=O)C6CC[C@@]5(C)[C@]3(C)C[C@H]4O)O[C@@H]2C)C(O)C(O)C1OC1OCC(O)C(O)C1O (stereo not given in full) | 5.34% | 
C[C@](Cc1ccc(O)c(O)c1)(NN)C(=O)O | -15.4% | 
NC(N)=NC(=O)c1cnn(-c2cccc3ncccc23)c1C1CC1 | 25% | 
COC(=O)C1C2CC3c4[nH]c5cc(OC)ccc5c4CCN3CC2CC(OC(=O)c2cc(OC)c(OC)c(OC)c2)C1OC (stereo not given) | 4.12% | 
Cc1cccc(CN2CCN(C(c3ccccc3)c3ccc(Cl)cc3)CC2)c1 (stereo not given) | 5.02% and 0.39% | 
COc1ccc2cc(-c3cc(-c4cc(Cl)cc(Cl)c4)nn3C(C)c3ccc(C(=O)NCCC(=O)O)cc3)ccc2c1 (stereo not given) | 29.1% | 
Cc1ncc(Cl)cc1NCc1ccc(C(=O)N[C@@H](CC2CCCC2)C(=O)NC2CC2)s1 | -39.1% | 
CCCN(CCN1CCN(c2ccccc2OC)CC1)C1CCc2ncsc2C1 (stereo not given) | -3.57% | 
O=C(O)CC1CCC(c2ccc(NC(=O)c3nnc(Nc4ccc(F)c(F)c4)o3)cc2)CC1 (stereo not given) | -0.955% | 
CCN(CC)CCn1c(=O)c(Cc2ccc(OC)cc2)nc2ccccc21 | 3.86% and 2.44% | 
Cc1cnc(-c2cc(N3CCN(C(=O)CCS(C)(=O)=O)CC3)ncc2Cl)c(C)c1 | 20.4% and -10.5% | 
COc1ccc(S(=O)(=O)Nc2cccnc2Nc2ccc(O)cc2)cc1 | -22.5% and 22.4% | 
CCN[C@@H]1C[C@H](N)[C@@H](OC2OC(CN)=CCC2N)[C@H](O)[C@H]1O[C@H]1OC[C@](C)(O)[C@H](NC)[C@H]1O (stereo not given in full) | 1.67% | 
CC1(C)CCC2(C(=O)OC3OC(COC4OC(CO)C(O)C(O)C4O)C(O)C(O)C3O)CCC3(C)C(=CCC4C5(C)CCC(O)C(C)(C(=O)O)C5CCC43C)C2C1O (stereo not given) | 5.34% | 
NC(=O)C(O[C@@H]1O[C@H](CO[C@@H]2O[C@H](CO)[C@@H](O)[C@H](O)[C@H]2O)[C@@H](O)[C@H](O)[C@H]1O)c1ccccc1 (stereo not given in full) | -6.11% | 
CC(=O)NCCCCCC(=O)O | 0.837% | 
Cc1nc2ccc(-n3ncc(C(=O)c4cc5ccccc5[nH]4)c3N)cc2[nH]1 | 1.79% | 
NC/C=C/C(=O)O | 18.6% and -17.5% | 

Structure (SMILES) | activation | Potency
COc1cc(C(=O)NC2CCN(C)CC2)ccc1Nc1ncc2c(n1)N(C1CCCC1)CC(F)(F)C(=O)N2C | 29.5% | 
OC[C@H]1O[C@@H](O[C@H]2[C@H](O)[C@@H](CO)O[C@@H](OCc3ccccc3)[C@@H]2O[C@@H]2OC[C@](O)(CO)[C@H]2O)[C@H](O)[C@@H](O)[C@@H]1O | -11.5% | 
CCOc1ccc2nc(SCCN3CCOCC3)[nH]c2c1 | -7.64% | 
CCCCNc1nc(N)c2[nH]c(=O)n(Cc3ccc(OCCN(C)C)nc3)c2n1 | -9.55% | 
CC(=O)Oc1ccc(C2(c3ccc(OC(C)=O)cc3)C(=O)Nc3ccccc32)cc1 | -31.1% | 
O=C1NC(Cc2ccccc2)C(=O)N2CCCC12 (stereo not given) | -16.8% | 
O=C1[C@H](O[C@@H]2O[C@H](CO)[C@@H](O)[C@H](O)[C@H]2O)Oc2ccccc2N1O | 14.3% | 
C=C1CC[C@H](O)CC1=C/C=C1\CCC[C@]2(C)[C@@H]([C@H](C)/C=C/[C@H](C)C(C)C)CC[C@@H]12 | 5.73% | 
O=C(/C=C/c1ccc(O)c(O)c1)O[C@H]1[C@@H]2C=CO[C@@H](O[C@@H]3O[C@H](CO)[C@@H](O)[C@H](O)[C@H]3O)[C@@H]2[C@@]2(CO)O[C@@H]12 | 22.3% | 
C/C=C(\C)C(=O)OC[C@H]1O[C@@H](O[C@H]2[C@@H](O[C@H]3O[C@H](COC(=O)/C(C)=C/C)[C@@H](O)[C@H](O)[C@H]3O[C@@H]3O[C@H](COC(=O)/C(C)=C/C)[C@@H](O)[C@H](OC(=O)/C(C)=C/C)[C@H]3O)O[C@H](COC(=O)/C(C)=C/C)[C@@H](O)[C@@H]2O)[C@H](O)[C@@H](O)[C@@H]1O | -15.3% | 
C=C(C(=O)O)C1CC(O)C2(C)CCCC(=C)C2C1 (stereo not given) | 3.82% | 
CC12CCC(C(OC3OC(COC4OCC(O)(CO)C4O)C(O)C(O)C3O)C1)C(C)(C)O2 (stereo not given) | -13.4% | 
CC(=O)OCC(=O)O[C@@H]1[C@H]2[C@@H](OC(=O)c3ccccc3)[C@@H](C)C[C@]2(O)[C@H](OC(C)=O)C2(C)[C@H]3CC(C)(C)C(=O)[C@@H]3CC1(OC(C)=O)[C@@H]2OC(C)=O (stereo not given in full) | -11.6% | 
COc1ccc([C@H]2Cc3cccc(O)c3C(=O)O2)cc1 | 3.05% | 
CC(C)NNC(=O)c1ccncc1 | 1.67% and -19% | 
Cc1cc(Cn2cnc3c2CC(C(=O)O)N(C(=O)C(c2ccccc2)c2ccccc2)C3)ccc1N(C)C (stereo not given) | -7.64% | 
OCc1ccccn1 | 8.37% | 
C[C@@H]1O[C@@H](O[C@H]2[C@H](O[C@H]3[C@H](O[C@H]4CC[C@@]5(C)C(CC[C@]6(C)C5CC=C5[C@@H]7CC(C)(C)C[C@@H](O)[C@]7(C)CC[C@]56C)C4(C)C)O[C@H](C(=O)O)[C@@H](O)[C@@H]3O)O[C@H](C(=O)O)[C@H](O)[C@@H]2O)[C@H](O)[C@H](O)[C@H]1O (stereo not given in full) | -16.8% | 
NC(=O)c1cnc(NCCc2ccc(O)c(Cl)c2)nc1NCc1ccccc1 |  | 9.53 µM (active)
CCCC(=O)NCCc1c2n(c3ccc(OC)cc13)CCCc1ccccc1-2 | -45.5% | 
